The structures appear in SMILES notation. For some of these results: Results with a measured potency or affinity are listed apart.

Set-up in all cases: scale not given: direction of the effect not stated beside the values
For assay [1], the target named is Protein translocase subunit SecA (Escherichia coli (strain K12)) (UniProt P10408). In words: Assay to Identify E. coli SecA ATPase Inhibitors. Type of assay: functional. The note with it: 30 µM.
The target in assay [2] is T1, Ubiquitin-activating enzyme e1, putative (Leishmania donovani (strain BPK282A1)) (UniProt E9BSI1).
T1 sequence (whole entry): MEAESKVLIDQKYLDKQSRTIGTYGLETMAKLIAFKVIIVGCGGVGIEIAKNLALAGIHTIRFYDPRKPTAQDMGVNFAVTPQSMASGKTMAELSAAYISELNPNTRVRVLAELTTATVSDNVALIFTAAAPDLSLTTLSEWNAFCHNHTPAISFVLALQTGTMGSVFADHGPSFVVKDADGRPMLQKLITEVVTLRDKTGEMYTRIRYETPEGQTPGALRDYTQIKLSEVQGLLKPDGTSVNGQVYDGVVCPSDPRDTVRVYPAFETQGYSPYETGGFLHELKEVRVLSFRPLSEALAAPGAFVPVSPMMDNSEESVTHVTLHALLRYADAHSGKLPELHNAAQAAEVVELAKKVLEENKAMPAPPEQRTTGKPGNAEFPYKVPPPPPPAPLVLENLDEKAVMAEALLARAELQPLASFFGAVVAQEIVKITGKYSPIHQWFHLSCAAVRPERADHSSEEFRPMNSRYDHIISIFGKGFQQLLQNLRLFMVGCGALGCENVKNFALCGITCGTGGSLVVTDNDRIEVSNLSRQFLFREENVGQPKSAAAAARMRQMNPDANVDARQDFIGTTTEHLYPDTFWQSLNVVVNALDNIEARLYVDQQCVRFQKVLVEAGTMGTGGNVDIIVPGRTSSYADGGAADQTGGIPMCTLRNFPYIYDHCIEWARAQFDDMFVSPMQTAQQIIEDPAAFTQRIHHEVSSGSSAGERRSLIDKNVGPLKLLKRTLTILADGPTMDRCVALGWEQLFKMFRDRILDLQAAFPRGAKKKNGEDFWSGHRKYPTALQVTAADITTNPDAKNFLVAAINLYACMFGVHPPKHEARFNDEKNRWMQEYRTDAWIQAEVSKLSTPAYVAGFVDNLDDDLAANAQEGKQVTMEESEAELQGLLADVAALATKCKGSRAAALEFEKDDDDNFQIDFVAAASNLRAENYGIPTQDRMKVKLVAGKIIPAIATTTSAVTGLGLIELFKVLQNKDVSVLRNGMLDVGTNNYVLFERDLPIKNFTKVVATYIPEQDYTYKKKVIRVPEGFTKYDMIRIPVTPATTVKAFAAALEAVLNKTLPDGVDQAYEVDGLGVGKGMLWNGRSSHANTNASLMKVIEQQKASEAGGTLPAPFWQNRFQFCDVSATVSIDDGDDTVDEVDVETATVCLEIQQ
In words: Leishmania donovani Ubiquitin Activating Enzyme (LdE1). Type of assay: functional. The note with it: 30 µM.

The target of assay [3] is AMP-activated protein kinase, AMPK (Homo sapiens) (UniProt P54646+O43741+P54619+Q9UGJ0+Q9Y478+Q13131+Q9UGI9). The assay can be described thus: AMP-dependent Kinase enzyme assay. An in vitro enzyme assay that detects ADP turnover that is directly proportional to AMPK activity. This uses naive AMPK that is activated during the assay with MK-8722. Type of assay: functional. The note with it: 30 µM.

Assay [4] deals with Sialic acid-binding Ig-like lectin 9 (Homo sapiens) (UniProt Q9Y336). The assay can be described thus: Hs-Siglec9 ALPHAscreen SOP 20170721. The note with it: 10 µM. A general note: Alpha assays give light when donor and acceptor beads are brought close together.
Sialic acid-binding Ig-like lectin 9 (Homo sapiens), sequence (Q9Y336 whole entry): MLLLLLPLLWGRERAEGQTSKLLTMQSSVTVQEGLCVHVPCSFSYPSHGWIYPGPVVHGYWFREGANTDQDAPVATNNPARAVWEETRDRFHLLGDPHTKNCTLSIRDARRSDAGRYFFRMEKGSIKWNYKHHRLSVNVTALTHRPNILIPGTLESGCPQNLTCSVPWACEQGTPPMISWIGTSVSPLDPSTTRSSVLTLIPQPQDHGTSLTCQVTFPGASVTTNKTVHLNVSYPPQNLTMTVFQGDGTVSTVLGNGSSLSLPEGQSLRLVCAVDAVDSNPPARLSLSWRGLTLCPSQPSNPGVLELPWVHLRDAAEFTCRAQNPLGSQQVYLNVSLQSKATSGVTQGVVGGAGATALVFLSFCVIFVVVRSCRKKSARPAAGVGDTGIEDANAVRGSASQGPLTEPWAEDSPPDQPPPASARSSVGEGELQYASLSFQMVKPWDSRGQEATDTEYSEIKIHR
The test system of another assay is Trypanosoma cruzi. In words: Trypanosoma cruzi phosphomannomutase and mannose-1-phosphate guanylyltransferase assay. In kind it is functional. The note with it: 10 µM.
Assay [5] addresses T2, Arginase-2, mitochondrial (Homo sapiens) (UniProt P78540).
T2 sequence (whole entry): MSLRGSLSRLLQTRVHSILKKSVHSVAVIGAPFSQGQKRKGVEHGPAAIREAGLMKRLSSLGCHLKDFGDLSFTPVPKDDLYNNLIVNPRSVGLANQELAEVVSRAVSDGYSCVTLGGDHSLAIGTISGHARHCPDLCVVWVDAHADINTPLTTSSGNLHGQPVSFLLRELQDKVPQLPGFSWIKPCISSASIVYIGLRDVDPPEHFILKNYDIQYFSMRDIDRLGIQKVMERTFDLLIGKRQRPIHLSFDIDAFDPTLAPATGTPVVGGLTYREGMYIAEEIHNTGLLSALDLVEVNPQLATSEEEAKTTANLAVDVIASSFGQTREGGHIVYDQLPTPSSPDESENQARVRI
In words: in vitro enzyme assay to detect the production of urea directly proportional to the activity of Arginase II. Further: in the data most compounds retested in dose-response had high values. The note with it: 33.3 µM. In kind it is functional.

Assay [6] has as its target T3, Proteasome subunit beta (Trypanosoma cruzi) (UniProt O96673).
T3 sequence (whole entry): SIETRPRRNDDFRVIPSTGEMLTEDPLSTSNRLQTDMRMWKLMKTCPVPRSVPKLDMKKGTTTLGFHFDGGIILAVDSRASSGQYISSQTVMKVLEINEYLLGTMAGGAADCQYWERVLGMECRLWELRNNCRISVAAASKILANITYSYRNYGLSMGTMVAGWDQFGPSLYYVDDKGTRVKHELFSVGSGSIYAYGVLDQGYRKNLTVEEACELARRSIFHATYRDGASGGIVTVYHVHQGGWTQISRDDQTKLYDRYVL
The assay can be described thus: Trypanosoma cruzi proteasome chymotrypsin-like activity (TcProtChymo) assay. Further: in the data most compounds retested in dose-response had high values. In kind it is functional. The note with it: 9.37 µM.

The species entered for another assay is Homo sapiens. In words: To identify inhibition of the IFN signalling (Jak-Stat) pathway via expression of an eGFP reporter gene under the control of an IFN-stimulated response element (ISRE) containing MxA promoter. The note with it: 30 µM. In kind it is functional. For orientation: Reporter assays use an easily measured gene product as a stand-in for the process of interest.

Assay [7] deals with T4, Tyrosyl-tRNA synthetase, putative (Trypanosoma cruzi (strain CL Brener)) (UniProt Q4DSP6).
T4 sequence (whole entry): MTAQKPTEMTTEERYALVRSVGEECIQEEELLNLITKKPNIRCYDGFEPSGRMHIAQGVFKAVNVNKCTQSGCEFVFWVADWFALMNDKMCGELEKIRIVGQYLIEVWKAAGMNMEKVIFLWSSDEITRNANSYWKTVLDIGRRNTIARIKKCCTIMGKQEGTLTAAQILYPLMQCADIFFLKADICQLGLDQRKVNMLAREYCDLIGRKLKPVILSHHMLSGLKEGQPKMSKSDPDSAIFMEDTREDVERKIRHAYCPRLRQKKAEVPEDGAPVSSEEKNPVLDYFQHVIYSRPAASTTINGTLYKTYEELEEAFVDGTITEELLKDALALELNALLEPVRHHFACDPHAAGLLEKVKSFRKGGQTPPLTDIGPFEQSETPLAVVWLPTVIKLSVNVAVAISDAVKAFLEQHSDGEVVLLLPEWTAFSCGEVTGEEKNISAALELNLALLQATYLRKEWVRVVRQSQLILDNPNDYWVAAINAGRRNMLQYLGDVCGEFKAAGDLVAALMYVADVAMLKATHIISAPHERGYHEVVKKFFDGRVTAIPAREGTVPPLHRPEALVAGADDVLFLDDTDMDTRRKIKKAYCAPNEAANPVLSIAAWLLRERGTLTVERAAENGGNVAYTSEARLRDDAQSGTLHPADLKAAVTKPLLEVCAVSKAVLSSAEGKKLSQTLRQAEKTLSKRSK
In words: Trypanosoma cruzi tyrosyl tRNA synthetase (TcYRS) _High Tyrosine SOP. Further: in the data most compounds retested in dose-response had high values. Type of assay: functional. The note with it: 30 µM.

Assay [8] deals with T4, Tyrosyl-tRNA synthetase, putative (Trypanosoma cruzi (strain CL Brener)). In words: Trypanosoma cruzi tyrosyl tRNA synthetase (TcYRS) SOP. In kind it is functional. The note with it: 30 µM.
Assay [9] addresses Chromo domain-containing protein 1 (Saccharomyces cerevisiae (strain ATCC 204508 / S288c) (Baker's yeast)) (UniProt P32657). In words: ScCHD-1 Enzyme Inhibition Assay. Further: in the data most compounds retested in dose-response had high values. In kind it is functional. The note with it: 30 µM.

Protein translocase subunit SecA (Escherichia coli (strain K12)), sequence (P10408 whole entry): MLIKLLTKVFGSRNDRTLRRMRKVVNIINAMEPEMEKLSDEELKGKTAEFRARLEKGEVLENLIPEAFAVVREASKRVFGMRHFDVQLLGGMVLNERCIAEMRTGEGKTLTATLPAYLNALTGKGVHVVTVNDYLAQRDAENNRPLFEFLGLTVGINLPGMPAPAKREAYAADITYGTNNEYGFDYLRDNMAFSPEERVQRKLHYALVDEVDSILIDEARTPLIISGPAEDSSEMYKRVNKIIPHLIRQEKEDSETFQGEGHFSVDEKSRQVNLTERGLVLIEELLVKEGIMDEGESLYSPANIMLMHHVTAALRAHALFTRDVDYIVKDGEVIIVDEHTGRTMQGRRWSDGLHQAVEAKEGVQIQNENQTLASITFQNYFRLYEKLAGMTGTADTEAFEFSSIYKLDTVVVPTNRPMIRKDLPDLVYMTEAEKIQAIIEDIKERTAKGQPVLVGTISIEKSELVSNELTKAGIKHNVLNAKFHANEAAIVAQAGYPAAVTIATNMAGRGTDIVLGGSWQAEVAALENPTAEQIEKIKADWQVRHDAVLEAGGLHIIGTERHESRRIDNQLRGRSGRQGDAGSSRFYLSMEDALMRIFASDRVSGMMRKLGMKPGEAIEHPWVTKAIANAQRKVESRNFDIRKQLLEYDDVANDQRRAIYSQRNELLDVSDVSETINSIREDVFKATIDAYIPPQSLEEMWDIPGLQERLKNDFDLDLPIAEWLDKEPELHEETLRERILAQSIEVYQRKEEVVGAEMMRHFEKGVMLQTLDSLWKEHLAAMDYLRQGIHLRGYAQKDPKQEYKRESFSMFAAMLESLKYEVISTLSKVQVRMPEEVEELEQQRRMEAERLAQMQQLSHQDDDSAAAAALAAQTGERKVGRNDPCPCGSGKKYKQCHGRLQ
Chromo domain-containing protein 1 (Saccharomyces cerevisiae (strain ATCC 204508 / S288c) (Baker's yeast)), sequence (P32657 whole entry, the tested form may be a part): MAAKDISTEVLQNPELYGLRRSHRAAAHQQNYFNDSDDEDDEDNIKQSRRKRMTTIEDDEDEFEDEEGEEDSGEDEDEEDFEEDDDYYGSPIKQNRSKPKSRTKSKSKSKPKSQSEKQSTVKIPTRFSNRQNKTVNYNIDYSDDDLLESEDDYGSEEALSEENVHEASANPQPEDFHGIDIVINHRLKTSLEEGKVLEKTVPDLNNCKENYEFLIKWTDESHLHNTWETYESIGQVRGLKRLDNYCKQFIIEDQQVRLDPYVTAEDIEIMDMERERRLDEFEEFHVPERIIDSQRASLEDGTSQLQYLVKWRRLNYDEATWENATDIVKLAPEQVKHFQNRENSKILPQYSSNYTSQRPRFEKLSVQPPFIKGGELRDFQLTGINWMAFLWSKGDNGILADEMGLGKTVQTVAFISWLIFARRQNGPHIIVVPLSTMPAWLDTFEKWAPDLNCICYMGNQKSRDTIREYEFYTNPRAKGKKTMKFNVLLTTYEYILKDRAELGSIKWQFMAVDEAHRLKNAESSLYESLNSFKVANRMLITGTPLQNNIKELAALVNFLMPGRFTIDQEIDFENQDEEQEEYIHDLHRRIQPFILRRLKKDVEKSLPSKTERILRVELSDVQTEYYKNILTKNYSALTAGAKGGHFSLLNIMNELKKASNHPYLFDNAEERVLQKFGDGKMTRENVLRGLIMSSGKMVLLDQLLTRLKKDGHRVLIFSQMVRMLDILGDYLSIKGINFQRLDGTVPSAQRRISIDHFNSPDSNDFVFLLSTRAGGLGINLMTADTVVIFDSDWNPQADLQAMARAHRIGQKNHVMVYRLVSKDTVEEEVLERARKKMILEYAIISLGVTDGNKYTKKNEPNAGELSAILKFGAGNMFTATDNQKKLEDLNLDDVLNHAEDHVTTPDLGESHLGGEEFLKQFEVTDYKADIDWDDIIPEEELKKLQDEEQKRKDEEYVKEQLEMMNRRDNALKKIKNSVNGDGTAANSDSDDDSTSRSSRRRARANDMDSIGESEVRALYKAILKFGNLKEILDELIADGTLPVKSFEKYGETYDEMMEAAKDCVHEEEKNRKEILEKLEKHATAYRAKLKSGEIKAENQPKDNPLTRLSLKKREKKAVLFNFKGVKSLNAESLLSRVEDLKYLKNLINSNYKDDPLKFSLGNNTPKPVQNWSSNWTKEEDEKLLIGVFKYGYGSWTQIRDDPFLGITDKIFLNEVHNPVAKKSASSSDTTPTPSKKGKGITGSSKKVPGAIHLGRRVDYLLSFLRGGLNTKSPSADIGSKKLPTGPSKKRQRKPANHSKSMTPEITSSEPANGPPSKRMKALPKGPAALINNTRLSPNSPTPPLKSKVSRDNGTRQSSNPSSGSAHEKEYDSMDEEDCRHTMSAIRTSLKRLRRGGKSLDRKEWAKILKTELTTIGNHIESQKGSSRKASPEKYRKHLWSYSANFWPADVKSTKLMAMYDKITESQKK

As for `CC(C)Nc1nc2c(cc1C(=O)N(C)C)CCNCC2`, the Percent Effect in assay [1] was -4.01%; in assay [2], 16%; in assay [3], 4.22%; in [4], 9.77%; in the assay with Trypanosoma cruzi, -0.772%; in assay [5], -24.6%. The Percent Effect in assay [6] was 5.47%; in the assay listed under Homo sapiens, -7.58%; in [7], 0%; in [8] it was -7.5%; in assay [9] it was -4.61%.

In the case of `CO[C@H]1CCN(S(=O)(=O)c2cn(C)cn2)[C@H]1Cc1cccnc1`, the Percent Effect is -3.74% in assay [1]; 8% in [2]; -3.32% in assay [3]; -5.55% in assay [4]; 6.37% in the assay on Trypanosoma cruzi; -49.6% in assay [5]. Besides, the Percent Effect in assay [6] was 7.86%; in the assay listed under Homo sapiens it was -0.203%; in assay [7], 3.12%; in assay [8] it was 15%; in assay [9], -9.19%.

Regarding `Cn1c(CN2CCN(CC3CC3)CC2)nnc1C1CCC1`, the Percent Effect in assay [1] is -8.27%; in assay [2], 0%; in assay [3], -14%; in assay [4], 5.49%; in the assay with Trypanosoma cruzi, -0.392%; in [5], -1.36%. Moreover, the Percent Effect in [6] was 4.44%; in the assay filed under Homo sapiens it was -5.43%; in [7], -2.15%; in [8] it was 0%; in assay [9] it was -2.31%.

With `CC(C)c1cc(C(=O)N2CCN(Cc3ccsc3)CC2)n[nH]1`, the Percent Effect is -2.94% in assay [1]; 13.5% in assay [2]; -2.35% in assay [3]; 15% in [4]; 5.57% in the assay with Trypanosoma cruzi; 18.1% in assay [5]. The Percent Effect in assay [6] was 12.1%; in the assay listed under Homo sapiens, 28%; in assay [7], 4.3%; in [8], 18.5%; in assay [9], -3.72%.

Turning to `CCc1nc(NS(=O)(=O)c2ccc(F)cc2C)no1`, the Percent Effect in assay [1] was -4.36%; in assay [2] it was -2.67%; in [3], -5.09%; in assay [4], 21.3%; with Trypanosoma cruzi, 8.67%; in assay [5] it was -0.521%. For the same compound, the Percent Effect in assay [6] is -0.872%; in the assay listed under Homo sapiens, 15.9%; in assay [7] it was 0.546%; in [8], 6.17%; in assay [9], -1.94%.

Take `CCOc1nnc(CNC2CCCN(c3ccc(C)nn3)C2)s1` (stereo not drawn): the Percent Effect is -2.75% in assay [1]; 13.5% in [2]; -13.2% in assay [3]; -9.51% in assay [4]; 6.89% in the assay with Trypanosoma cruzi; -8.02% in assay [5]. Further, the Percent Effect in [6] is 15.1%; in the assay filed under Homo sapiens it was 18.7%; in assay [7] it was 5.42%; in assay [8], 23.5%; in [9] it was -2.87%.

On to `Cc1nc2ccccc2nc1CN1CCCC1c1c(C)nn(C)c1C` (stereo not drawn), for which the Percent Effect in assay [1] was -4.48%; in assay [2], 1.27%; in assay [3], 5.44%; in assay [4], 6.81%; with Trypanosoma cruzi, 5.44%; in assay [5] it was -1.94%. Besides, the Percent Effect was 2.23% in [6]; 3.07% in the assay listed under Homo sapiens; 5.21% in assay [7]; 17.7% in [8]; -26.1% in [9].

For the compound `Cc1ncsc1C(=O)NC1CCN(CC(=O)NCc2ccccc2)CC1`, the Percent Effect in assay [1] is -3.36%; in [2], 13.2%; in assay [3], 0.646%; in [4], 1.72%; with Trypanosoma cruzi it was 2.71%; in assay [5] it was -1.8%. In addition, the Percent Effect is 7.02% in assay [6]; -2.18% in the assay filed under Homo sapiens; 9.36% in assay [7]; 16.1% in [8]; -2.75% in assay [9].

These data come from ChEMBL document CHEMBL3988442, “University of Dundee, Small-Polar-MMV Screening Library” (2021).
